In PubChem BioAssay (NCATS):
Inconclusive results are not listed. A number with no mark means an inactive call. Activity calls are given as the source filed them. The call rests on the fitted dose curve; in most records, active means well fitted cell-killing curve with a large enough effect; inconclusive means small, poorly fitted or top-dose-only effect, or effect the other way; inactive means no such curve, though single readings can be large or run the other way. Starred links: 1 amine or outer side, 2 acyl side, 3 side chain; linkers in the order of their positions; H or OH if unused. Positions of bridges follow the written chain, without caps; N, C: chain ends. Non-standard residues stand in square brackets, D forms with d. Residues, ends and D or L forms follow the SMILES beside them. Chains are numbered I, II in the order given. Actinocin(9to1) = Cc1c2oc3c(C)ccc(C(=O)[*:1])c3nc-2c(C(=O)[*:2])c(N)c1=O; NMeV = CN[CH](C(=O)O)C(C)C; Sar = CNCC(=O)O

Tests used:
[1] = Quantitative High-Throughput drug screen in 47 multiple myeloma cell lines against the NCATS MIPE library collection: OCIMY7_PLB cell viability assay (AID 1918987); settings: OCI-MY7 myeloma viability, CellTiter-Glo ATP, 48 h; viability (% of DMSO): at 45.8 µM (top of the series); further: nearly all actives have a fitted effect of over 65% in size
In short: (§1)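 ATP-based CellTiter-Glo luminescence after 48 h drug exposure (37 °C, 5% CO2) of 500 myeloma cells per well. DMSO-only wells set 100% viability, media-only wells 0%; MIPE 4.0 library added by pin tool.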

[2] = Quantitative High-Throughput drug screen in 47 multiple myeloma cell lines against the NCATS MIPE library collection: OPM1_PLB cell viability assay (AID 1918989); further: nearly all actives have a fitted effect of over 40% in size; further: potency means the concentration at half of the fitted maximal effect
In short: as §1

[3] = Quantitative High-Throughput drug screen in 47 multiple myeloma cell lines against the NCATS MIPE library collection: XG6_PLB cell viability assay (AID 1919865); further: nearly all actives have a fitted effect of over 40% in size; further: potency means the concentration at half of the fitted maximal effect
In short: as §1

[4] = Quantitative High-Throughput drug screen in 47 multiple myeloma cell lines against the NCATS MIPE library collection: XG1_PLB cell viability assay (AID 1919866); further: nearly all actives have a fitted effect of over 35% in size; further: potency means the concentration at half of the fitted maximal effect
In short: as §1

[5] = Quantitative High-Throughput drug screen in 47 multiple myeloma cell lines against the NCATS MIPE library collection: PE2_PLB cell viability assay (AID 1919869); further: nearly all actives have a fitted effect of over 35% in size; further: potency means the concentration at half of the fitted maximal effect
In short: as §1

[6] = Quantitative High-Throughput drug screen in 47 multiple myeloma cell lines against the NCATS MIPE library collection: OCIMY5_PLB cell viability assay (AID 1918988); further: nearly all actives have a fitted effect of over 65% in size; further: potency means the concentration at half of the fitted maximal effect
In short: as §1

[7] = Quantitative High-Throughput drug screen in 47 multiple myeloma cell lines against the NCATS MIPE library collection: SKMM1_PLB cell viability assay (AID 1919863); settings: SKMM1 myeloma viability, CellTiter-Glo ATP, 48 h; viability: hits give low values; further: nearly all actives have a fitted effect of over 35% in size; further: potency means the concentration at half of the fitted maximal effect
In short: as §1

[8] = Quantitative High-Throughput drug screen in 47 multiple myeloma cell lines against the NCATS MIPE library collection: U266_ATCC cell viability assay (AID 1919864); further: nearly all actives have a fitted effect of over 35% in size; further: potency means the concentration at half of the fitted maximal effect
In short: as §1

[9] = Quantitative High-Throughput drug screen in 47 multiple myeloma cell lines against the NCATS MIPE library collection: VP6_DJ cell viability assay (AID 1919867); further: nearly all actives have a fitted effect of over 40% in size; further: potency means the concentration at half of the fitted maximal effect
In short: as §1

[10] = Quantitative High-Throughput drug screen in 47 multiple myeloma cell lines against the NCATS MIPE library collection: UTMC2_PLB cell viability assay (AID 1919868); settings: CellTiter-Glo ATP luminescence, 48 h; viability (% of DMSO control): at 45.8 µM (top of the series); further: nearly all actives have a fitted effect of over 55% in size; further: potency means the concentration at half of the fitted maximal effect
In short: as §1

Structure (SMILES)	Potency [1]	Potency [2]	Potency [3]	Potency [4]	Potency [5]	Potency [6]	Potency [7]	Potency [8]	Potency [9]	Potency [10]	viability [7]
CN(N=O)C(=O)N[C@H]1C(O)OC(CO)[C@@H](O)[C@H]1O (some centres undefined)	inactive	inactive	inactive	inactive	inactive						
Cc1ccc2nc(NCCN)c3ncc(C)n3c2c1		13.2 µM (active)	1.87 µM (active)	2.35 µM (active)	9.35 µM (active)	1.32 µM (active)	4.69 µM (active)	3.72 µM (active)	5.26 µM (active)	4.69 µM (active)	
CCc1nc(-c2cccc(C)c2)c(-c2ccnc(NC(=O)c3ccccc3)c2)s1		13.2 µM (active)	20.9 µM (active)		13.2 µM (active)	16.6 µM (active)	7.43 µM (active)			23.5 µM (active)	
C=C1CCC2[C@](C)(CO)C(O)CC[C@]2(C)C1CC=C1C(=O)OCC1O (some centres undefined)		inactive	inactive	inactive	inactive	42.9 µM (active)		inactive	inactive		
CCCCCCCCc1ccc(CCC(N)(CO)CO)cc1		4.69 µM (active)	3.32 µM (active)	4.18 µM (active)	8.33 µM (active)	14.8 µM (active)	23.5 µM (active)	16.6 µM (active)	4.69 µM (active)	9.35 µM (active)	
COc1ccc2c(c1OC)C(=O)OC2[C@H]1c2c(cc3c(c2OC)OCO3)CCN1C (some centres undefined)		0.469 µM (active)	0.0469 µM (active)	0.0418 µM (active)	0.372 µM (active)	0.0235 µM (active)	0.0235 µM (active)	1.66 µM (active)	0.0743 µM (active)	0.132 µM (active)	
N#Cc1ccc(COC[C@H]2O[C@@H](n3c(NCc4ccc(Cl)c(Cl)c4)nc4c(N)ncnc43)[C@@H](O)[C@@H]2O)cc1		5.26 µM (active)	16.6 µM (active)	2.64 µM (active)		3.72 µM (active)		20.9 µM (active)		1.32 µM (active)	
C=CC(=O)N1CCc2ccc(-n3c(=O)ccc4cnc5ccc(-c6cnn(C)c6)cc5c43)cc21		0.833 µM (active)	2.96 µM (active)	1.32 µM (active)	1.66 µM (active)	3.32 µM (active)	1.32 µM (active)	3.32 µM (active)	2.96 µM (active)	1.05 µM (active)	
COc1cccc2c1C(=O)c1c(O)c3c(c(O)c1C2=O)C[C@@](O)(C(C)=O)C[C@H]3O[C@H]1C[C@H](N)[C@H](O)[C@H](C)O1		0.105 µM (active)	0.0469 µM (active)	0.105 µM (active)	0.0418 µM (active)	0.0469 µM (active)	0.166 µM (active)	0.166 µM (active)	0.0418 µM (active)	0.0118 µM (active)	
C[C@H]1COc2c(N3CCN(C)CC3)c(F)cc3c(=O)c(C(=O)O)cn1c23		inactive	inactive	inactive	inactive	inactive		inactive		inactive	
COC(=O)[C@H](CCCN=C(N)N)NS(=O)(=O)c1ccc(C)cc1		inactive	11.8 µM (active)		inactive	inactive					122%
CCOC(=O)[C@@H](N)Cc1ccc(-c2cc(O[C@H](c3ccc(Cl)cc3-n3ccc(C)n3)C(F)(F)F)nc(N)n2)cc1		23.5 µM (active)	16.6 µM (active)	23.5 µM (active)	23.5 µM (active)	18.7 µM (active)	23.5 µM (active)	23.5 µM (active)	26.4 µM (active)	20.9 µM (active)	
C=C(C)[C@@H]1CC[C@]2(C(=O)O)CC[C@]3(C)[C@H](CC[C@@H]4[C@@]5(C)CC[C@H](O)C(C)(C)[C@@H]5CC[C@]43C)[C@@H]12		inactive	2.96 µM (active)	inactive	inactive	5.9 µM (active)	0.935 µM (active)	inactive	7.43 µM (active)		
COc1ccc(C(C)=O)c(O)c1		inactive	18.7 µM (active)		inactive	inactive					112%
CC1(C)[C@H](O[C@H]2O[C@H](C(=O)O)[C@@H](O)[C@H](O)[C@H]2O[C@@H]2O[C@H](C(=O)O)[C@@H](O)[C@H](O)[C@H]2O)CC[C@@]2(C)[C@H]1CC[C@]1(C)[C@H]2C(=O)C=C2[C@H]3C[C@@](C)(C(=O)O)CC[C@]3(C)CC[C@]21C		inactive	inactive	inactive	inactive	inactive			inactive		142%
NC1=N[C@H]2[C@H](CS[C@H]2CCCCC(=O)O)N1		inactive	inactive	inactive	inactive	inactive		inactive	inactive	inactive	

Structure (SMILES)	Potency [1]	Potency [2]	Potency [3]	Potency [4]	Potency [5]	Potency [6]	Potency [7]	Potency [8]	Potency [9]	Potency [10]	viability [7]
CN(C)c1ccc2cc(C(=O)N[C@@H](CCCN=C(N)CCl)C(=O)NCc3ccccc3)ccc2c1		7.43 µM (active)	0.935 µM (active)	1.18 µM (active)	8.33 µM (active)	4.18 µM (active)	18.7 µM (active)	2.96 µM (active)	4.69 µM (active)		
C[C@H]1[C@@H](OC(=O)CCC(=O)O)O[C@@H]2O[C@@]3(C)CC[C@@H]4[C@H](C)CC[C@@H]1[C@@]24OO3		2.96 µM (active)	4.69 µM (active)	10.5 µM (active)	5.26 µM (active)	4.69 µM (active)	4.69 µM (active)	16.6 µM (active)		4.69 µM (active)	
COc1ccc(C=Cc2cc(OC)c(OC)c(OC)c2)cc1NC(=O)[C@H](N)CO		0.001 µM (active)	inactive			0.0026 µM (active)	0.0059 µM (active)	0.0132 µM (active)		0.001 µM (active)	
CC(=O)OC[C@@H]1O[C@@H](n2ccc(=O)[nH]c2=O)[C@H](OC(C)=O)[C@H]1OC(C)=O		inactive	inactive	inactive	inactive	inactive		inactive		inactive	
Cn1cc(C2=C(c3c4n(c5ccccc35)CCC(CN)C4)C(=O)NC2=O)c2ccccc21 (centres undefined)		7.43 µM (active)	7.43 µM (active)	7.43 µM (active)	7.43 µM (active)	8.33 µM (active)	20.9 µM (active)	16.6 µM (active)	6.62 µM (active)		
Cc1c2oc3c(C)ccc(C(=O)NC4C(=O)NC(C(C)C)C(=O)N5CCCC5C(=O)N(C)CC(=O)N(C)C(C(C)C)C(=O)OC4C)c3nc-2c(C(=O)NC2C(=O)NC(C(C)C)C(=O)N3CCCC3C(=O)N(C)CC(=O)N(C)C(C(C)C)C(=O)OC2C)c(N)c1=O (centres undefined) (I: TVP[Sar][NMeV] / II: TVP[Sar][NMeV]; ester I:1-I:C, II:1-II:C; linker I:N-II:N via Actinocin(9to1); configuration not given here)		inactive	inactive	inactive	inactive	inactive		inactive	inactive	inactive	-11%
CC(=O)N1CCN(c2ccc(OCc3nn(C)c(C)c3-c3cccc4c(CCCOc5cccc6ccccc56)c(C(=O)O)n(Cc5cccnc5)c34)cc2)CC1		0.469 µM (active)	0.105 µM (active)	0.235 µM (active)	1.66 µM (active)	0.118 µM (active)	20.9 µM (active)		0.332 µM (active)		
COc1cc2c(Nc3ccc(Cl)c(Cl)c3F)ncnc2cc1OCC1C[C@@H]2CN(C)C[C@H]2C1		3.32 µM (active)	1.05 µM (active)	2.35 µM (active)	1.87 µM (active)	1.87 µM (active)		23.5 µM (active)	2.64 µM (active)	2.35 µM (active)	
CCOC(=O)[C@H](CCc1ccccc1)N[C@@H](C)C(=O)N1[C@@H](C(=O)O)C[C@H]2CCC[C@@H]21		5.26 µM (active)	7.43 µM (active)	7.43 µM (active)	8.33 µM (active)	14.8 µM (active)		8.33 µM (active)	6.62 µM (active)		
O=C(Nc1cc2cc[nH]c2cn1)c1ccccc1		14.8 µM (active)	16.6 µM (active)	16.6 µM (active)	10.5 µM (active)	5.26 µM (active)	11.8 µM (active)	11.8 µM (active)	18.7 µM (active)	13.2 µM (active)	
NC(=O)Nc1sc(-c2ccc(F)cc2)cc1C(N)=O		0.833 µM (active)	0.0105 µM (active)	0.0469 µM (active)	0.372 µM (active)	2.09 µM (active)	11.8 µM (active)	13.2 µM (active)	1.32 µM (active)	0.743 µM (active)	
CC(C)(C)c1nc2c3cc[nH]c(=O)c3c3cc(F)ccc3c2[nH]1		0.743 µM (active)	1.32 µM (active)	0.743 µM (active)	0.833 µM (active)	1.87 µM (active)	0.935 µM (active)			0.187 µM (active)	
Cn1cc(C[C@@H](N)C(=O)O)c2ccccc21		inactive	inactive	inactive	inactive	inactive	7.24 µM (active)				
COc1cc([C@@H]2c3cc4c(cc3[C@@H](O[C@@H]3O[C@@H]5CO[C@@H](c6cccs6)O[C@@H]5[C@H](O)[C@@H]3O)[C@H]3COC(=O)[C@H]23)OCO4)cc(OC)c1O		1.18 µM (active)	0.0469 µM (active)	0.526 µM (active)	0.166 µM (active)	1.66 µM (active)		14.8 µM (active)	0.469 µM (active)	0.0526 µM (active)	
O=C(O)C(=O)Nc1cccc(C2=NN=N[N]2)c1		inactive	inactive	inactive	inactive	inactive			inactive		129%
CC(C)NC[C@@H](C(=O)N1CCN(c2ncnc3c2[C@H](C)C[C@H]3O)CC1)c1ccc(Cl)cc1		0.372 µM (active)	1.66 µM (active)	1.87 µM (active)		1.66 µM (active)	10.5 µM (active)		0.833 µM (active)	0.105 µM (active)	
